# According to ChEMBL document CHEMBL3433997, “St. Jude Leishmania screening dataset” (2016):
# Tests used:
# Assay type in all cases: functional
# [1] = target: Solute carrier family 2, facilitated glucose transporter member 1 (Homo sapiens) (UniProt P11166); experiment: ST_JUDE_LEISH: Cytotoxicity at 2uM final concentration against transgenic Leishmania Mexicana promastigotes LmGLUT1 that are glucose transport deficient and complemented with the human glucose transporter GLUT1. Activity is measured by DNA content using SYBR green in vitro
# Sequence of Solute carrier family 2, facilitated glucose transporter member 1 (Homo sapiens) (P11166 whole entry): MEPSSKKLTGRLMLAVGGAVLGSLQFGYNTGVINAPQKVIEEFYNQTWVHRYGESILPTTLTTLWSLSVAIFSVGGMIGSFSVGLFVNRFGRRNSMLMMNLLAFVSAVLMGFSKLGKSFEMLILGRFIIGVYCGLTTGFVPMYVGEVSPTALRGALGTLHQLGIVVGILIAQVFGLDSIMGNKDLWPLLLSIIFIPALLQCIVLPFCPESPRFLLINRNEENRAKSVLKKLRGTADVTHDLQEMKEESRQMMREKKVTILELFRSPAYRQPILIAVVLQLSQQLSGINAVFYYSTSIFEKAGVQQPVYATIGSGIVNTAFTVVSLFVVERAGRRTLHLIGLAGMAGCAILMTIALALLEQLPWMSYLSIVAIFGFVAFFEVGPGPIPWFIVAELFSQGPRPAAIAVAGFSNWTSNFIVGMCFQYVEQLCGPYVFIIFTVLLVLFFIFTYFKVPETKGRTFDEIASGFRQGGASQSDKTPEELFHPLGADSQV
# [2] = target: Hexose transporter 1 (Plasmodium falciparum) (UniProt O97467); experiment: ST_JUDE_LEISH: Cytotoxicity at 2uM final concentration against transgenic Leishmania Mexicana promastigotes LmPfHT that are glucose transport deficient and complemented with the Plasmodium falciparum hexose transporter. Activity is measured by DNA content using SYBR green in vitro
# [3] = target: Glucose transporter (Leishmania mexicana) (UniProt O61059); experiment: ST_JUDE_LEISH: Cytotoxicity at 2uM final concentration against transgenic Leishmania Mexicana promastigotes LmGT2 that are glucose transport deficient and complemented with the L. Mexicana glucose transporter 2. Activity is measured by DNA content using SYBR green in vitro
SMILES,inhibition [1] [%],inhibition [2] [%],inhibition [3] [%]
Cc1ccccc1-c1nc2c(CN3CCC(O)(c4ccccc4)CC3)c(O)ccc2[nH]1,11.5,8.82,8.8
CN1CCN(CCCN(Cc2csc(-c3ccc(CNCc4ccccc4)cc3)n2)C(=O)c2cc(F)cc(F)c2)CC1,4.63,2.02,1.42
FC(F)(F)c1cccc(Nc2nc(-n3ccnc3)nc(-n3ccnc3)n2)c1,1.93,0.62,1.05
CCCCn1c(SC(C)C)nc2c(c1=O)C1(CCCCC1)Cc1ccccc1-2,4.14,4.8,3.66
Nc1nccc2ccc(-c3ccc4nccn4c3)cc12,3.49,3.17,4.92
Cc1cc(-c2ccc3c(c2)CCN(CCCOc2ccc4c(c2)CCN4C(=O)/C=C/c2ccccc2Cl)CC3)no1,5.8,12,4.78
COc1cc2nc(N3CCC(C(N)=O)CC3)nc(NCc3ccccc3)c2cc1OC,3.29,1.29,0.48
CNCCNCc1cccc(-c2ccc(-c3nc4cccc(C)c4[nH]3)s2)c1,-0.6,0.01,-0.03
Cc1ccc(NCc2cccc(F)c2)cc1S(=O)(=O)N[C@@H]1CCN(C#N)C1,7.1,3.53,1.18
COc1ccc(CNc2nc(Nc3cccc(C#N)c3)nc(Nc3cccc(C#N)c3)n2)cc1Cl,3.25,0.95,-1.38
CN(C)c1ccc(-c2csc(C(=O)NCC3CCN(CC4CCCCC4)C3)c2)cc1 (centres undefined),2.79,0.77,1.05
Cc1ccc(O)cc1Nc1ccnc2cc(-c3ccc(CN4CCCCC4)o3)ccc12,14.4,12.2,13.8
O=C(/C=C/c1ccc(Cl)c(Cl)c1)NCCCCCN1CCC(NC(=O)Nc2ccc(F)cc2F)CC1,1.35,2.88,1.33
CC(=O)Nc1ccc(Nc2cc(C)nc(Nc3ccc(NC(C)=O)cc3)n2)cc1,2.12,5.08,2.71
O=C(Nc1cccc(C(F)(F)F)c1)Nc1ccc(Cl)c(C(F)(F)F)c1,-1.34,-2.17,-0.99
CCc1cn2c3c(cc(C(=O)N[C@@H](Cc4ccccc4)[C@H](O)CNC4CCOCC4)cc13)N(C(C)C)S(=O)(=O)CC2,-1.49,3.8,0.93
CCCCN(CCCC)CCOc1cc2c(cc1OC)CCN2C(=O)/C=C/c1ccccc1Cl,1.13,1.58,-0.32

SMILES,inhibition [1] [%],inhibition [2] [%],inhibition [3] [%]
COc1ccccc1CCNc1nc(C)cc(N[C@@H](Cc2ccccc2)C(=O)NCCc2ccccc2)n1,7.15,7.61,2.86
COc1ccc(O)cc1/C=N/Nc1ccnc2cc(Cl)ccc12,7.1,5.98,9.21
CC(C)(C)C1CCc2nc(N)nc(N)c2C1 (centres undefined),44.3,55.5,46.5
CCN(c1ccc(F)cc1)S(=O)(=O)c1cc(Br)cc2c1N(C(=O)C1CC1)CC2,0.4,1.32,3.74
Cc1cc(C)c2cc(CNCCCNc3nc4ccccc4[nH]3)[nH]c2c1,1.11,0.15,2.91
O=C(Nc1ccc(Oc2ccccc2)cc1)N[C@@H](Cc1ccc(O)cc1)C(=O)NC1CCN(Cc2ccc(O)c([N+](=O)[O-])c2)C1 (some centres undefined),2.19,1.19,0.33
COc1ccc2ncc(F)c(CCN3C[C@H](CNCc4cc(C#N)c5c(c4)OCCO5)[C@H](O)C3)c2n1,7.97,8.03,1.91
CO/C(=C\C=C\c1cc2cc(Cl)c(Cl)cc2[nH]1)C(=O)NCCCN(C)CCN(C)c1ccccc1,4.46,3,1.47
CN1CCC(NCc2ccc(S(=O)(=O)Nc3ccc(Oc4cccc(Cl)c4)cc3)cc2)CC1,1.15,1.05,0.97
Cc1cc(C(=O)Nc2ccc(C)c(-c3nc(N(C(=O)c4ccc(F)c(C)c4)C4CCNCC4)nc4c3ccc(=O)n4-c3c(F)cccc3F)c2)ccc1F,1.66,0.07,0.59
O=C(Cn1c(CCc2cccc(F)c2F)cc(=O)c2cccnc21)N(CCCn1ccnc1)Cc1ccc(-c2ccc(C(F)(F)F)cc2)cc1,2.11,1.17,0.71
Cc1ncsc1CCN1C(=O)CC2(C1=O)C(=O)N(Cc1ccccc1)c1ccc(Cl)cc12 (centres undefined),1.9,2.58,-1.17
CCn1c(Sc2ccc(C#N)c([N+](=O)[O-])c2)nnc1-c1cccc(Cl)c1,16.9,14.9,11.8
CNS(=O)(=O)c1ccc(NC(=O)c2cc(-c3cccnc3)nc3ccc(Br)cc23)cc1,2.58,2.73,3.77
O=C(N[C@@H](Cc1ccccc1)C(=O)NC1CCCCC1)c1ccc(O)c(-c2cccc(C(F)(F)F)c2)c1,3.98,5.95,5.39
Cc1ccc(CON2C(=N)N=C(N)NC2(C)C)cc1C,4.78,3.55,3.93
